Active and inactive are the calls of the source.

One assay in a line: FRG1 promoter luciferase signal modulators, primary screen, FRG1 inhibition for FSHD, cell-based, C2C12 myotubes, firefly/Renilla luciferase, luminescence (AID 1084). The settings on record: higher = more signal, called active from +8 up or from −8 down.
In the case of `C=C(COC)C(=O)CC[C@H](OC(=O)c1ccccc1-c1ccccc1C(=O)O)c1cccc(OCCO)c1`, the z-score was -3.97 (inactive).

For the molecule `COC(=O)C(CC#Cc1ccc2c(c1)[C@]1(C(=O)N2)[C@H](C(=O)N2CCCCCCC2)[C@H]2C(=O)O[C@H](c3ccccc3)[C@H](c3ccccc3)N2[C@@H]1c1ccc(O)cc1)C(=O)OC`, the z-score was 1.65 (inactive). The same measure, in the same setting: in the case of `CCCC[C@H]1OB(O)C[C@H]2C1=C(COC)C[C@H]1C(=O)N(Cc3ccccc3)C(=O)[C@H]12` it was -0.788 (inactive); in that of `COCCOC(=O)N1C(=O)[C@@]2(c3cc(C#CCCO)ccc31)[C@H](C(=O)N1CCCCCCC1)[C@H]1C(=O)O[C@H](c3ccccc3)[C@H](c3ccccc3)N1[C@@H]2c1ccc(O)cc1`, -2.05 (inactive). For `Cc1ccc(S[C@]2(C(=O)O)CC(=O)N(Cc3ccccc3)[C@@H]2c2ccc(CO)cc2)cc1`, the z-score is -0.579 (inactive).

As for `COCCOC(=O)N1C(=O)[C@@]2(c3cc(C#CCNC(N)=O)ccc31)[C@H](c1ccc(OCCO)cc1)N1[C@H](c3ccccc3)[C@H](c3ccccc3)OC(=O)[C@H]1[C@@H]2C(=O)Nc1nc2ccccc2s1`, the z-score was 3.98 (inactive). Take `C=CC[C@@]12N=C(c3ccc(OCCCO)cc3)O[C@@H]1c1ccccc1CN(Cc1ccccc1)C2=O`: the z-score is -4 (inactive).

With `O=C(NCC(O)CO)[C@]1(Cc2ccccc2)N=C(c2ccc(OCCCO)cc2)O[C@@H]1c1ccccc1` (stereo partly specified), the z-score was -1.63 (inactive). Still for that read-out and setting: in the case of `C=CCNC(=O)[C@H]1[C@@H]2C(=O)O[C@@H](c3ccccc3)[C@@H](c3ccccc3)N2[C@@H](c2ccccc2OCCO)[C@]12C(=O)N(C(=O)OCCOC)c1ccc(C#CCNC(N)=O)cc12` it was -1.53 (inactive); in that of `C=CCC(OC(C)=O)[C@@H]1[C@@H](N(Cc2cccc3ccccc23)C(=O)Cc2ccc(F)cc2)c2cc(OCCCO)ccc2N1C(=O)Cc1ccc2ccccc2c1` (stereo partly specified), -1.32 (inactive). On the same count and under the same terms, in the case of `COC(=O)c1ccc(C#CC(NP(=O)(c2ccccc2)c2ccccc2)c2ccccc2)cc1` (stereo unspecified) it was -0.131 (inactive); in that of `C[C@H]1COC(=O)[C@H](Cc2ccccc2)NC(=O)[C@@H](C)COC(=O)[C@H](Cc2ccccc2)NC1=O`, -1.06 (inactive); in that of `CCOC(=O)C[C@H]1[C@H](OC(=O)c2cc3ccccc3oc2=O)[C@@H](NC(=O)C2CCCCC2)c2cc(OCCCO)ccc2N1C(=O)c1ccc2ccccc2n1`, -0.541 (inactive).

Take `COc1cccc([C@@H]2[C@@H](C)CC[C@H]3C(=O)N(C)[C@@H](C(C)C)C(=O)N23)c1`: the z-score was 0.056 (inactive). Regarding `COCC(=C=CC[C@H](O)c1ccc(OCCO)cc1)C[C@H](O)c1ccccn1`, the z-score is 1.61 (inactive). Regarding `C=C(CCCC)C(=O)CC[C@@H](OC(=O)c1cccnc1)c1cccc(OCCO)c1`, the z-score was 0.197 (inactive). Still for that read-out and setting: in the case of `CC(C)NC(=O)[C@@]1(Cc2ccccc2I)c2ccccc2C(=O)N(C2CCCCC2)[C@H]1c1ccc(CO)cc1` it was -2.62 (inactive). As for `NC(=O)[C@H]1[C@@H]2C(=O)O[C@@H](c3ccccc3)[C@@H](c3ccccc3)N2[C@@H](c2ccc(O)cc2)[C@]12C(=O)Nc1ccc(C#CCCO)cc12`, the z-score was -0.89 (inactive). On to `C=CCNC(=O)[C@@H]1[C@H]2C(=O)O[C@H](c3ccccc3)[C@H](c3ccccc3)N2[C@H](c2ccc(OCCO)cc2)[C@@]12C(=O)N(C(=O)OCCOC)c1ccc(C#CC3(O)CCCCCC3)cc12`, for which the z-score is 0.132 (inactive). The same measure, in the same setting: the value for `CSCC[C@@H]1NC(=O)CC=C[C@@H](C)COC(=O)[C@H](CCSC)NC(=O)CC=C[C@@H](C)COC1=O` was -0.889 (inactive). Take `COC(=O)[C@@]1(Cc2ccc(OC)cc2)[C@H]2c3cc(C(=O)N(C)C)n(CCc4ccc(OC)c(Br)c4)c3C[C@H]2CN1C(=O)c1ccccc1`: the z-score is -0.151 (inactive). For `C#C[C@H](O[Si](C#Cc1ccccc1)(C(C)C)C(C)C)c1ccccc1`, the z-score is 1.15 (inactive). Still for that read-out and setting: in the case of `COCCCNC(=O)[C@@H]1c2ccccc2C(=O)N(CC23CC4CC(CC(C4)C2)C3)[C@H]1c1ccc(CO)cc1` it was -2.03 (inactive). As to `C[C@H]1C2[C@H](Cc3ccccc3)NC(=O)[C@]23C(=O)N[C@H](Cc2ccccc2)C(=O)N[C@@H](Cc2ccccc2)C(=O)NC/C=C\C/C=C/C3[C@@H]2O[C@]12C` (stereo partly specified), the z-score was -0.293 (inactive). `CO[C@]12C=C(Br)[C@@H](C[C@@H]1c1ccccc1)[C@@]1(CO1)C2=O`: the z-score is -0.358 (inactive). In the case of `CO[C@H]1COC(=O)[C@@H](C)COC(=O)[C@H](Cc2ccccc2)NC(=O)CC=C[C@H]1C`, the z-score was -0.117 (inactive).

The next assay is described as follows: binders of probe aFST on microarray, primary screen, stem cell growth factor project, biochemical, small-molecule microarray, fluorescence 635/667 (AID 1086).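 Note: score merges 667 nm fluorescence with signal-to-noise of each printed compound spot.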 The settings on record: higher = more signal.
`C=CC[C@@]1(C(=O)NCC(O)CO)N=C(c2ccc(OCCCO)cc2)O[C@@H]1c1ccccc1CN=[N+]=[N-]` (stereo partly specified): the composite z-score was determined as 0.966. On to `CO[C@H]1COC(=O)[C@@H](C)NC(=O)CC=C[C@@H](C)[C@H](OC)COC(=O)CC=C[C@@H]1C`, for which the composite z-score is -0.0849. Still for that read-out and setting: the value for `CC(C)C[C@@H]1NC(=O)[C@H]2C[C@@H](C(=O)NCCCCCC[N+](C)(C)C)[C@@H](c3ccc(O)cc3)N2C1=O` was 0.0716; that for `Cc1ccc(S(=O)(=O)N[C@H]2COC(=O)CC=C[C@H](C)COC(=O)N[C@@H](C)C(=O)CC=C[C@@H]2C)cc1` was 0.0218; that for `C#CCCCON=C1C[C@@H](O)[C@@H](O)[C@@H]2[C@@H]3C(=O)N(Cc4ccc5c(c4)OCO5)C(=O)[C@@H]3CC[C@@H]12` was 0.351. Still for that read-out and setting: the value for `CO[C@H]1COC(=O)[C@@H](OCc2ccccc2)C=C[C@H](C)[C@@H](OC)COC(=O)[C@H](OCc2ccccc2)C=C[C@@H]1C` was -0.0171; that for `COCCOC(=O)N1C(=O)[C@@]2(c3cc(C#CCCO)ccc31)[C@H](c1ccc(OCCO)cc1)N1[C@H](c3ccccc3)[C@H](c3ccccc3)OC(=O)[C@H]1[C@@H]2C(=O)NC[C@H](O)c1ccccc1` was 0.788; that for `NC(=O)NCC#Cc1ccc2c(c1)[C@]1(C(=O)N2)[C@H](c2ccccc2OCCO)N2[C@H](c3ccccc3)[C@H](c3ccccc3)OC(=O)[C@H]2[C@@H]1C(=O)N1CCN(c2ncccn2)CC1` was 0.315.

In turn, `COCCOC(=O)N1C(=O)[C@@]2(c3cc(C#CCCO)ccc31)[C@H](c1ccc(O)cc1)N1[C@H](c3ccccc3)[C@H](c3ccccc3)OC(=O)[C@H]1[C@@H]2C(=O)Nc1nc2ccccc2s1` showed a composite z-score of 0.293. The same measure, in the same setting: the value for `C=C(COC)C(=O)CC[C@H](OC(=O)c1ccccc1-c1ccccc1C(=O)O)c1cccc(OCCO)c1` was -0.25. On the same count and under the same terms, in the case of `COC(=O)C(CC#Cc1ccc2c(c1)[C@]1(C(=O)N2)[C@H](C(=O)N2CCCCCCC2)[C@H]2C(=O)O[C@H](c3ccccc3)[C@H](c3ccccc3)N2[C@@H]1c1ccc(O)cc1)C(=O)OC` it was -0.137. On the same count and under the same terms, the value for `CCCC[C@H]1OB(O)C[C@H]2C1=C(COC)C[C@H]1C(=O)N(Cc3ccccc3)C(=O)[C@H]12` was 0.633.

`COCCOC(=O)N1C(=O)[C@@]2(c3cc(C#CCCO)ccc31)[C@H](C(=O)N1CCCCCCC1)[C@H]1C(=O)O[C@H](c3ccccc3)[C@H](c3ccccc3)N1[C@@H]2c1ccc(O)cc1` gave a composite z-score of 2.25. `Cc1ccc(S[C@]2(C(=O)O)CC(=O)N(Cc3ccccc3)[C@@H]2c2ccc(CO)cc2)cc1` displayed a composite z-score of 0.262. Consider `COCCOC(=O)N1C(=O)[C@@]2(c3cc(C#CCNC(N)=O)ccc31)[C@H](c1ccc(OCCO)cc1)N1[C@H](c3ccccc3)[C@H](c3ccccc3)OC(=O)[C@H]1[C@@H]2C(=O)Nc1nc2ccccc2s1`, for which the composite z-score stood at 0.98. As for `C=CC[C@@]12N=C(c3ccc(OCCCO)cc3)O[C@@H]1c1ccccc1CN(Cc1ccccc1)C2=O`, the composite z-score is 0.15. On the same count and under the same terms, the value for `O=C(NCC(O)CO)[C@]1(Cc2ccccc2)N=C(c2ccc(OCCCO)cc2)O[C@@H]1c1ccccc1` (stereo partly specified) was 0.864; that for `C=CCNC(=O)[C@H]1[C@@H]2C(=O)O[C@@H](c3ccccc3)[C@@H](c3ccccc3)N2[C@@H](c2ccccc2OCCO)[C@]12C(=O)N(C(=O)OCCOC)c1ccc(C#CCNC(N)=O)cc12` was 0.428.

The molecule `C=CCC(OC(C)=O)[C@@H]1[C@@H](N(Cc2cccc3ccccc23)C(=O)Cc2ccc(F)cc2)c2cc(OCCCO)ccc2N1C(=O)Cc1ccc2ccccc2c1` (stereo partly specified) returned a composite z-score of -0.299. Same read-out and setting: in the case of `COC(=O)c1ccc(C#CC(NP(=O)(c2ccccc2)c2ccccc2)c2ccccc2)cc1` (stereo unspecified) it was 1.34; in that of `C[C@H]1COC(=O)[C@H](Cc2ccccc2)NC(=O)[C@@H](C)COC(=O)[C@H](Cc2ccccc2)NC1=O`, 0.0531; in that of `CCOC(=O)C[C@H]1[C@H](OC(=O)c2cc3ccccc3oc2=O)[C@@H](NC(=O)C2CCCCC2)c2cc(OCCCO)ccc2N1C(=O)c1ccc2ccccc2n1`, 0.33. As for `COc1cccc([C@@H]2[C@@H](C)CC[C@H]3C(=O)N(C)[C@@H](C(C)C)C(=O)N23)c1`, the composite z-score was -0.0409. For the molecule `COCC(=C=CC[C@H](O)c1ccc(OCCO)cc1)C[C@H](O)c1ccccn1`, the composite z-score was -0.192. On the same count and under the same terms, the value for `C=C(CCCC)C(=O)CC[C@@H](OC(=O)c1cccnc1)c1cccc(OCCO)c1` was 0.344. `CC(C)NC(=O)[C@@]1(Cc2ccccc2I)c2ccccc2C(=O)N(C2CCCCC2)[C@H]1c1ccc(CO)cc1` came in with a composite z-score of 1.38.

On to `NC(=O)[C@H]1[C@@H]2C(=O)O[C@@H](c3ccccc3)[C@@H](c3ccccc3)N2[C@@H](c2ccc(O)cc2)[C@]12C(=O)Nc1ccc(C#CCCO)cc12`, for which the composite z-score is -0.605. Same read-out and setting: the value for `C=CCNC(=O)[C@@H]1[C@H]2C(=O)O[C@H](c3ccccc3)[C@H](c3ccccc3)N2[C@H](c2ccc(OCCO)cc2)[C@@]12C(=O)N(C(=O)OCCOC)c1ccc(C#CC3(O)CCCCCC3)cc12` was 0.624; that for `CSCC[C@@H]1NC(=O)CC=C[C@@H](C)COC(=O)[C@H](CCSC)NC(=O)CC=C[C@@H](C)COC1=O` was -0.15; that for `COC(=O)[C@@]1(Cc2ccc(OC)cc2)[C@H]2c3cc(C(=O)N(C)C)n(CCc4ccc(OC)c(Br)c4)c3C[C@H]2CN1C(=O)c1ccccc1` was 1.95.

For the origin of these results see PubChem BioAssay.
